# Results published in ChEMBL document CHEMBL3988442, “University of Dundee, Small-Polar-MMV Screening Library” (2021).
# The campaign covered roughly 48,000 compounds. About 13,000 (27%) showed an effect of 50% or more. Some of the results follow.
# System: Wolbachia pipientis
# Experiment: Anti-Wolbachia Cell-Based Screen
# Type: functional
# Design: scale not given: in the data most compounds retested in dose-response had high values
# Details: 5 µM
row,SMILES,Percent Effect
1,CCN1CC2(CC1=O)CN(C(=O)N(C)C)CCN(S(C)(=O)=O)C2 (stereo not drawn),-16.32%
2,COc1ccc(S(=O)(=O)N2CCCC3(CCCN3S(C)(=O)=O)C2)cc1 (stereo not drawn),-14.23%
3,c1ccc(Cc2nnc(CN3CCCC3Cn3cccn3)o2)cc1 (stereo not drawn),131.9%
4,O=C(O)C(F)(F)F.O=S(=O)(NC1CCC12CCN(CC1CC1)CC2)c1ccccc1 (stereo not drawn),2.266%
5,N#CC(Sc1nnnn1C1CCOCC1)C1CCCCC1 (stereo not drawn),11.61%
6,CN(Cc1ccco1)c1ccc(C(=O)NCCCc2ccccn2)cn1,-0.2765%
7,c1cc(CN2CCCC2c2noc(C3CC3)n2)on1 (stereo not drawn),95.79%
8,Cc1nn(C)c(C)c1CN(C)c1nc(C2CCCC2)nc2c1cnn2C,74.08%
9,CC(c1cncs1)N(C)Cc1ccc(CCC(C)(C)O)cc1 (stereo not drawn),-1.575%
10,Cc1ccc(CNC(=O)NCc2cccnc2N(C)C)s1,-3.895%
11,CCN(Cc1c(F)cccc1F)Cn1nc(C)c2c(C)onc2c1=O,127.8%
12,COc1ccccc1-c1cc(C(=O)N(C)C)nc2c1cnn2C,124.6%
13,Cc1noc(C)c1C(=O)NCC(C)N(C)C (stereo not drawn),-3.203%
14,CC(C)(C)OC(=O)N1CCC(NC2CCS(=O)(=O)C2)CC1 (stereo not drawn),-18.26%
15,Cc1cc(C)cc(C2(C(=O)NC(C)Cn3ccnc3)CC2)c1 (stereo not drawn),-3.779%
16,O=C1NCCCCC1NC(=O)C1(c2ccc3c(c2)OCCO3)CCCC1 (stereo not drawn),-1.756%
17,Cc1ccc(S(=O)(=O)NC(=O)c2cccc(OCC(N)=O)c2)s1,-0.7122%
18,Cc1cccc(C(=O)N(CCCO)S(=O)(=O)c2cccs2)c1,-17.59%
19,CCN1CCN(CCNc2nc3ccc(C)cc3c(=O)n2C)CC1,1.756%
20,CCc1nnc2n1CCN(C(=O)c1cc(Br)c[nH]1)C2,2.696%
21,CCN1CCCCC1C(=O)N1CCN(C(=O)OC)CC1 (stereo not drawn),100.7%
22,N#CC1COCCN1S(=O)(=O)c1ccc2c(c1)CCC2 (stereo not drawn),4.042%
23,CC1(C)CCC(C(=O)O)c2ccccc21 (stereo not drawn),1.78%

row,SMILES,Percent Effect
1,c1cnnc(N2CCCC2CNCc2ccsc2)c1 (stereo not drawn),-3.279%
2,Nc1cc(C(=O)NC2CCCN(CCCc3ccccc3)C2)ccn1 (stereo not drawn),96.33%
3,Cc1noc(C2CCCN(C(=O)c3ccc(Cl)cc3F)C2)n1 (stereo not drawn),-0.5657%
4,N#Cc1ccc(NCC(=O)Nc2ccn(Cc3cccnc3)n2)cc1,0.1964%
5,Cn1ccc(NC(=O)Cc2cccc(F)c2)n1,-26.85%
6,Cc1cnc(N2C[C@@H]3CCN(CC(=O)N(C)C)C(=O)[C@H]3C2)nc1.O=C(O)C(F)(F)F,-29.89%
7,Cc1noc2ncc(C(=O)N3CCCC(n4ccnc4C)C3)cc12 (stereo not drawn),-5.392%
8,COc1ccc(CN2CCOC3(CCCN(c4nnc(C)o4)C3)C2)cc1.O=C(O)C(F)(F)F (stereo not drawn),-9.107%
9,CO[C@H]1COC[C@@H]1NC(=O)C1(Oc2ccc(Cl)cc2)CCNCC1,6.112%
10,COc1cc(Br)c(CNc2ccn(CCC(N)=O)n2)cc1OC,-66.5%
11,Cc1ncc(CN)c(-c2cn(C)c3ccccc23)n1,142.3%
12,COc1ccc(NC(=O)N2CCCCCC2c2ccncc2)cn1 (stereo not drawn),-7.407%
13,O=C(NC1CC1)c1nc(Cn2c(C(F)F)nc3ccccc32)no1,97.34%
14,COC(=O)c1cccc2nc([C@H]3CCN(CC(C)C)C3)oc12,-3.142%
15,CCc1ccc(O)c(C(=O)N2CCCN(CC(=O)N(CC)CC)CC2)c1,-4.449%
16,CCCC(=O)N(C)C(c1cccc(F)c1)c1ccccn1 (stereo not drawn),104.7%
17,CN(C)C(=O)CC1CC2(CCN(C(=O)N(C)C)CC2)Oc2ccccc21 (stereo not drawn),-10.67%
18,O=c1[nH]c2c(c(=O)n1C1CCCCC1)CCC2Nc1ccccc1 (stereo not drawn),-8.343%
19,COCCN(C)C[C@@H]1CN(Cc2ccnc3ccccc23)C[C@@H]1CO,90.52%
20,Cc1ncsc1CCN(C)C(=O)CN1CCCCC1=O,17.08%
21,COCC(=O)NCCn1nc(-c2cc(C)oc2C)ccc1=O,96.68%
22,Cc1ccsc1S(=O)(=O)N1CCc2c(c(C(=O)O)nn2CC2CC2)C1,-2.186%
23,O=C(O)C(F)(F)F.O=C(O)C(F)(F)F.c1cncc(COCc2n[nH]c3c2CN(Cc2ccco2)C3)c1,1.979%

row,SMILES,Percent Effect
1,Cc1ccc(NC(=O)c2cc(S(=O)(=O)N3CCCCC3)c[nH]2)cc1F,1.173%
2,COc1ccc(CN2CC[C@@]3(C2)[C@H](O)CN(C)S3(=O)=O)cc1F,137.9%
3,COc1cccc(OC)c1C(=O)N1CC(=O)N(C2CCC2)CC(O)C1 (stereo not drawn),125.2%
4,COC1CCN(C(=O)CC2CCCC2)CC(=O)N(C)c2ccccc21 (stereo not drawn),104.1%
5,Cc1occc1C(=O)NCC(=O)NCCCOc1ccc(F)cc1,-8.265%
6,CCc1[nH]ncc1C(=O)N1CCCC(n2cccn2)C1 (stereo not drawn),-0.4405%
7,Cc1cc(N2Cc3cnc(CC(C)C)nc3C2)nc(N)n1,-9.889%
8,CCNC(=O)C1CCCN(C(=O)Nc2cc(C#N)ccc2OCC)C1 (stereo not drawn),2.708%
9,Cc1nc(CN(C)C2CCN(Cc3c(C)noc3C)C2)no1 (stereo not drawn),-3.836%
10,CCCNC(=O)C(C)Nc1ccc(OCC)cc1 (stereo not drawn) [PROPETAMIDE],-10.93%
11,CC(=O)N1Cc2nccn2CC(CNC(=O)c2cccnc2)C1.O=C(O)C(F)(F)F (stereo not drawn),-4.633%
12,CC(C)(C)NC(=O)Cn1c(=O)n(Cc2ccco2)c2ncccc21,95.67%
13,COc1ncc(NCc2csc(-c3ccco3)n2)cc1C(N)=O,-5.121%
14,CCOc1ccccc1N1CCN(CC2(O)CCCNC2)CC1 (stereo not drawn),-13.46%
15,Cn1cnnc1CN1CCC2(CCC(=O)N(Cc3ccccc3)C2)CC1,-10.98%
16,O=C(CO)N1CCOC2(CCCN(c3ncc(F)cn3)C2)C1.O=C(O)C(F)(F)F (stereo not drawn),5.697%
17,O=C(CC1Cn2ncnc2NC1=O)Nc1ccccc1 (stereo not drawn),119.2%
18,C=C(C)COc1cccc(CNC(CC(C)C)c2ncnn2C)c1 (stereo not drawn),-17.42%
19,COc1cc(CNC(=O)Nc2nnc(C(C)C)s2)ccc1O,0.367%
20,CCn1cc2c(n1)C(COCC1CC1)CN(C(=O)c1ccco1)C2 (stereo not drawn),0.7054%
21,CC(C)c1nc(C(=O)NCCn2ccnc2)nn1-c1cccc(F)c1,0.4969%
22,CN(Cc1ccsc1)C(=O)CN1CCCC1Cn1cccn1 (stereo not drawn),-10.05%
